Only some compounds are listed: those with a hit (about 21% of all), similar ones and a draw of the others.
IL1B secr inh = inhibitors of inflammasome signaling (IL-1 beta secretion); AID 743279; THP-1 LPS/ATP IL-1B secretion, AlphaLISA, 16 h; active compounds read low; 4.7% of 360,000 active; activity change, % at 57.5 µM; in the data active means activity change below about -50%; inconclusive means mostly about -30% to -49%; further: on the % scale 0 is the no-effect control and ±100 the full control effect
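THP-1 cells pretreated 1 hr with compounds (up to 57.5 uM final), then stimulated with LPS (250 ng/mL final) plus ATP (1.25 mM final); secreted IL-1B measured by AlphaLISA after 16 hr, decreased signal indicating inhibition.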
D3 ag = D3 dopamine receptor (human) agonism; P35462; D3R DiscoveRx beta-arrestin cells, luminescence, 90 min; max activation, %; 0.58% of 410,000 active; AID 652048; in the data active means max activation above about 30%; further: 0% is about no effect
Target sequence (P35462 whole entry, looked up): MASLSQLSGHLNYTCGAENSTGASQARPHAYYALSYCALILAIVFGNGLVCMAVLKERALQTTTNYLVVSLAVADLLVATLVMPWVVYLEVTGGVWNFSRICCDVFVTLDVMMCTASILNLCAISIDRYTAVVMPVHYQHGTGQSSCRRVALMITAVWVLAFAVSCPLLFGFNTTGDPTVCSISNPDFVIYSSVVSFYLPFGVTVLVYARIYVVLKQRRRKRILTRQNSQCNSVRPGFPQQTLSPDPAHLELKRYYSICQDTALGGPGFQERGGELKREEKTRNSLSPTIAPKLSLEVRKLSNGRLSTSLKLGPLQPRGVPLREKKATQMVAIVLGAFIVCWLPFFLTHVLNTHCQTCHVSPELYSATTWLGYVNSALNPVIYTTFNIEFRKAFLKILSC
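Agonist-mode cell screen: cells plated at 1500/well and incubated overnight at 37 °C, then exposed to library compounds for 90 min at 37 °C. Detection reagent was added for 30–60 min at room temperature, and luminescence was read.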
DT40 TDP1 no CPT = qHTS for Inhibitors of human tyrosyl-DNA phosphodiesterase 1 (TDP1): qHTS in cells in absence of CPT; 15% of 420,000 active; DT40 Tdp1-/- hTDP1 cells, no CPT, ATP luminescence, 48 h; Potency, µM (titrated, usually from 46.2 µM), for inactives: at the highest dose activity change, negative = growth inhibition, usual class: inhibitors; further: potency means the concentration at half of the fitted maximal effect; on the % scale 0 is the no-effect control and ±100 the full control effect; nearly all actives have a fitted effect of over 55% in size
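No-CPT arm: Tdp1-/-;hTDP1 DT40 cells (400/well) plus compounds, incubated ≥48 hr at 37 °C. Readout CellTiter-Glo luminescence.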
DRD3 antagonist = blocks the human D3 dopamine receptor; P35462; D3R cells, DiscoveRx beta-arrestin luminescence, antagonist mode; active compounds read low; max response, negative = inhibition, %; 2.5% of 360,000 active; AID 652054; in the data active means max response below about -50%; inconclusive means no clear call, values can overlap the other calls; further: on the % scale 0 is the no-effect control and ±100 the full control effect
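Cells expressing the human receptor were seeded at 1500 cells/well, incubated overnight at 37 degrees C in 5% CO2, then exposed to library compounds with dopamine controls for 90 minutes at 37 degrees C before luminescent detection.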
ClpP mod = qHTS Assay for Activators of ClpP; ATP-dependent Clp protease proteolytic subunit (Bacillus subtilis (strain 168)), P80244; purified B. subtilis ClpP, FRET peptide cleavage, 20 min; Potency, µM (series often up to 57.5 µM), without a hit: at the highest dose activity change, negative = active; 1.9% of 340,000 active; AID 651965, 2013; active means well fitted falling curve with a large enough effect; inconclusive means small, poorly fitted or top-dose-only effect; inactive means no such curve, though single readings can be large or run the other way; further: potency means the concentration at half of the fitted maximal effect; the source files actives as falling curves though it sought activators and does not explain the sign; nearly all actives have a fitted effect of over 65% in size
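FRET quenching reversal measured ClpP activation: 10 microg/mL B. subtilis ClpP at pH 8 with the FRET-FV decapeptide, read at 430 nm after 320 nm excitation. The 20-min minus 0-min signal was scaled between DMSO/no-enzyme wells and ADEP (5.8 microM final).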
DT40 TDP1 CPT = growth inhibition of DT40 Tdp1-/-;hTDP1 cells with camptothecin (screen for TDP1 inhibitors); chicken DT40 Tdp1-/-;hTDP1 cells + 20 nM CPT, ATP luminescence, 48 h; Potency, µM (top dose mostly 46.2 µM), for the others: top-dose activity change, negative = growth inhibition, hits mostly inhibitors; 12% of 420,000 active; further: potency means the concentration at half of the fitted maximal effect; on the % scale 0 is the no-effect control and ±100 the full control effect; nearly all actives have a fitted effect of over 55% in size
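Cell growth measured by CellTiter-Glo luminescence after a minimum 48 h, 37 C compound exposure with 20 nM CPT in Tdp1-knockout DT40 cells stably expressing hTDP1, seeded 400/well; qHTS titration format.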
An asterisk follows results filed as active; [ ] = dose if it differs, or a comment. Unless noted, the call rests on the fitted dose curve; in most records, active means well fitted inhibition curve with a large enough effect; inconclusive means small, poorly fitted or top-dose-only effect; inactive means flat fitted curve, though single readings scatter.

Screening COc1ccc(OC(=O)Nc2ccc([N+](=O)[O-])cc2OC)cc1 returned IL1B secr inh -3.6, D3 ag 3.5, DT40 TDP1 no CPT inconclusive, DRD3 antagonist 16.9, ClpP mod 1.8% and DT40 TDP1 CPT -29.2%.
O=[N+]([O-])c1ccc(NCCCN2CCOCC2)nc1 was read as IL1B secr inh 12.9, D3 ag -2.3, DT40 TDP1 no CPT -3.6%, DRD3 antagonist 8.7, ClpP mod -3.5% and DT40 TDP1 CPT 6.7%.
Screening CCCCCCC(C)OC(=O)COc1ccc(Cl)cc1Cl (stereo unspecified) returned DT40 TDP1 no CPT 15.4% and DT40 TDP1 CPT 18.4%.
For N[C@H](CCCCCP(=O)(O)O)C(=O)O the results were DT40 TDP1 no CPT 0.5% and DT40 TDP1 CPT -5.9%.
`C[C@H]1CNC(=O)c2c(C(=O)N3CCN(C(=O)OC(C)(C)C)CC3)ncn21` gave IL1B secr inh -26.9, D3 ag -13.1, DT40 TDP1 no CPT inconclusive, DRD3 antagonist -55.2*, ClpP mod -12.9% and DT40 TDP1 CPT 25.9µM*.
For CC1CCN(CC#CCOc2ccc(Cl)cc2)CC1 the results were IL1B secr inh -3.9, D3 ag -26.0, DT40 TDP1 no CPT -5.7%, DRD3 antagonist -104.8*, ClpP mod 0.5% and DT40 TDP1 CPT -23.7%.
For O=C(COc1ccc(Cl)cc1)N1CCN(C2CCCC2)CC1 the results were IL1B secr inh 6.6, D3 ag 3.8, DT40 TDP1 no CPT -5.3%, DRD3 antagonist -16.5 and DT40 TDP1 CPT 16.6%.
Screening COc1cc2c(cc1O)C[C@H]1NCCc3cc4c(c-2c31)OCO4 returned IL1B secr inh -26.2, D3 ag 0.0, DT40 TDP1 no CPT 23.1µM*, DRD3 antagonist 0.0, ClpP mod 3.5% and DT40 TDP1 CPT 18.4µM*.
Screening C[C@]12C=CC(=O)C=C1CC[C@@H]1C2CC[C@]2(C)OC(=O)CCC12 (stereo partly specified) returned IL1B secr inh 11.6, D3 ag -10.4, DT40 TDP1 no CPT -4.8%, DRD3 antagonist -12.7 and DT40 TDP1 CPT 0.6%.
For COC(=O)C1=C(c2ccccc2OCc2ccccc2)C[C@@H]2CC[C@H]1N2C(=O)NCCCOC(C)C the results were IL1B secr inh 8.5, D3 ag 0.2, DT40 TDP1 no CPT inconclusive, DRD3 antagonist -24.7, ClpP mod 0.5% and DT40 TDP1 CPT 16.4µM*.
For CCC(c1nnnn1Cc1ccccc1)N1CCC(n2c(=O)[nH]c3ccccc32)CC1 (stereo unspecified) the results were IL1B secr inh -5.1, D3 ag -3.6, DT40 TDP1 no CPT 4.61µM*, DRD3 antagonist 18.9, ClpP mod 1.2% and DT40 TDP1 CPT 5.8µM*.
`ClCCN(CCCl)c1ccc(C2=NCCc3ccccc32)cc1` gave IL1B secr inh -78.0*, D3 ag 2.3, DT40 TDP1 no CPT inconclusive, DRD3 antagonist -14.7, ClpP mod inconclusive and DT40 TDP1 CPT 23.1µM*.
COC(=O)C1=C(c2ccccc2OCc2ccccc2)C[C@@H]2CC[C@H]1N2C(=O)NCc1ccc(N(C)C)cc1 was read as IL1B secr inh inconclusive, D3 ag 0.0, DT40 TDP1 no CPT inconclusive, DRD3 antagonist 6.5, ClpP mod -0.4% and DT40 TDP1 CPT inconclusive.
Screening O=Nc1c(-c2ccccc2)n(O)[n+]([O-])c1-c1ccccc1 returned IL1B secr inh -2.1, D3 ag -2.5, DT40 TDP1 no CPT 20.6µM*, DRD3 antagonist -8.0, ClpP mod 0.6% and DT40 TDP1 CPT inconclusive.
Screening CNC(C)Cc1ccc2c(c1)OCO2 (stereo unspecified) returned D3 ag -16.0, DT40 TDP1 no CPT -13.9%[92.5 µM] and DT40 TDP1 CPT -26.3%[92.5 µM].
O=[N+]([O-])c1ccc(-[n+]2c(-c3ccccc3)cc(-c3ccccc3)cc2-c2ccccc2)cc1 was read as IL1B secr inh -2.6, D3 ag -5.6, DT40 TDP1 no CPT 20.6µM*, DRD3 antagonist -28.6, ClpP mod 0.0% and DT40 TDP1 CPT inconclusive.

Source: PubChem BioAssay
